# Where “and” joins values, the source holds several entries; their conditions need not be identical. Identical values can stand only once. Like-named read-outs stand apart in the source and are kept apart here.
# Assays:
# KIT = conditions: concentration: 1 μM, replicates: in singlicate; n = 1
# LATS1 = conditions: concentration: 1 μM, replicates: in singlicate; n = 1
# LATS2 = conditions: n = 1
# LCK = conditions: n = 1
# LIMK1 = conditions: n = 1
# LIMK2 = conditions: n = 1
# LKB1 = test system: T1, LKB1; conditions: concentration: 1 μM, replicates: in singlicate; n = 1
# T1 construct: gene STK11
# LOK = test system: T2, LOK; conditions: concentration: 1 μM, replicates: in singlicate; n = 1
# T2 construct: gene STK10
# LRRK2 = conditions: concentration: 1 μM, replicates: in singlicate; n = 1
# LTK = conditions: n = 1
# [1] = concentration: 1 μM, replicates: in singlicate
# [2] = concentration: 1 μM,replicates: in singlicate, 1 µM
# 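Further: KINOMEscan kinase panel screen.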
SMILES,%Inh (KIT) [%],%Inh (LATS1) [%],%Inh (LATS2; [1]) [%],%Inh (LCK; [1]) [%],%Inh (LIMK1; [1]) [%],%Inh (LIMK2; [1]) [%],%Inh (LKB1) [%],%Inh (LOK) [%],%Inh (LRRK2) [%],%Inh (LTK; [1]) [%],%Inh (LATS2; [2]),%Inh (LCK; [2]),%Inh (LIMK1; [2]),%Inh (LIMK2; [2]),%Inh (LTK; [2])
CS(=O)(=O)c1ccc(-c2c(-c3ncn[nH]3)sc(N3CCOCC3)c2C#N)cc1,28,24,9,8,0,3,0,31,0,28,,,,,
CC(C)(C)c1ccc(C(=O)Nc2cn3cc(-c4cccnc4)ccc3n2)cc1,91.5,23,10,8,16,20,24,79,0,19,,,,,
COc1cc(Nc2nccc(N3CCC(NC(=O)Nc4cc(C)ccc4C)C3)n2)cc(OC)c1OC (stereo not shown) [GSK1379762],78,0,0,21,20,15,0,25,22,67,,,,,
COc1cc2nccc(Nc3ccc(NC(=O)c4ccc(C)cc4)c(O)c3)c2cc1OC.Cl [GW440132],38,0,0,83,4,1,2,0,28,0,,,,,
CCn1c(-c2ccccn2)nc2cnccc21 [SB-736398],0,0,0,12,13,0,0,0,31,1,,,,,
COc1ccccc1-c1ccc2c(NC(=O)C3CC3)n[nH]c2n1 [SB-711239],0,28,8,10,0,5,6,0,0,4,,,,,
O=C(Nc1ccccc1)Nc1cccc(Oc2ccc3nccn3n2)c1,100,0,30,33,0,0,24,18,0,0,,,,,
Cc1cccc(-c2cc(Nc3ccncc3)c3ccccc3n2)n1 [GSK223675],19,0,22,9,0,0,7,0,0,0,,,,,
Cc1cccc(-c2nc(C)cc(Nc3ccncc3)n2)n1 [GSK257997],17,0,0,34,11,19,8,0,0,16,,,,,
Cc1c(Cn2ccn3c(=O)cc(N4CCOCC4)nc23)cccc1C(F)(F)F [GSK2289044],10,0,13,7,0,0,10,0,0,0,,,,,
Cc1nnc(-c2ccc3occ(-c4ccc(S(C)=O)cc4)c3c2)[nH]1 (stereo not shown),20,19,0,46,0,0,23,98.7,0,0,,,,,
CS(=O)(=O)c1ccc(-c2nc3n(c2-c2ccncc2)CCC3)cc1 [SKF-105942],0,0,0,8,19,0,0,0,0,0,,,,,
COc1cccc(-c2cc(-c3c[nH]nc3-c3ccccn3)ccn2)c1 [GW680338],9,64,0,10,0,15,1,10,6,0,,,,,
O=S(=O)(c1ccc(-c2ccnc3[nH]ccc23)cc1)N1CCCC1 [GSK846226],23,0,68,5,7,21,5,0,0,0,,,,,
Cc1cccc(-c2nc(Nc3cccc(C(N)=O)c3)c3ccccc3n2)n1 [GW876019],0,8,0,20,0,9,0,21,73,40,,,,,
O=c1cc(N2CCOCC2)nc2n(Cc3cccc(Cl)c3Cl)ccn12 [GSK2286295],32,0,13,9,0,0,0,0,31,0,,,,,
CC(=O)Nc1nc2cnc(Nc3cc(NC(=O)c4cccc(CCC#N)c4)ccc3C)nc2s1,99.7,21,29,27,0,0,0,0,0,0,,,,,
Cc1cc(-c2ccc3c(c2)CC[C@@H](N[C@@H](C)c2ccccc2)C3)cnc1N.Cl [GW412617],60,0,0,34,0,0,0,0,33,0,,,,,
CSc1nn2c(=O)cc(N3CCOCC3)nc2n1Cc1cccc(C(F)(F)F)c1C [GSK2363608],4,0,,,,,0,0,0,,13% and 0%,29% and 2%,6% and 17%,20% and 0%,17% and 0%
